In PubChem BioAssay AID2071 (Sanford-Burnham Center for Chemical Genomics, 2009) one finds inhibition data, which are given here for 20 compounds.

This experiment is described as follows: NALP1 inflammasome inhibitors in reconstituted yeast, colorimetric, S. cerevisiae, triplicate retest (AID 2071). To be noted: S. cerevisiae NALP1/ASC/caspase-1 growth, X-gal OD620, 72 h, stronger effect = higher value.

In all, about 280,000 compounds went through this assay and about 1,700 (0.61%) were called active. Rule as the data show it: active = inhibition mostly above about 24% (no sharp cut-off); inactive = mostly below about 32%. Only a selection was taken, and actives are over-represented in it overall.

With `CCCCCCCCCCCCn1ccc(=N)cc1`, the inhibition (at 10 µM unless noted) was 92.4% (active).

As for `O=C(N/N=C/c1c(O)n(C2CC2)c(=S)[nH]c1=O)c1ccccc1`, under “at 10 µM unless noted”, the inhibition is -16.2% (inactive).

Regarding `COc1ccc(CNCCc2c[nH]c3ccccc23)cc1OC`, for the setting “at 10 µM unless noted”, the inhibition was -6% (inactive).

Turning to `CCN1CCN(Cc2cc(OC)c3c(c2)OCO3)CC1`, the inhibition (at 10 µM unless noted) was -2.2% (inactive).

On to `CN1CCN(C(=O)COc2ccc(C(C)(C)C)cc2Br)CC1`, for which the inhibition (at 10 µM unless noted) was 8.8% (inactive).

As to `CC(C)(C)c1ccc(OC(=O)N2CCCCC2)cc1`, where the note is “at 10 µM unless noted”, the inhibition is 41% (active).

In the case of `O=C(Nc1cccc(OC(=O)N2CCCCC2)c1)N1CCOCC1`, the inhibition (at 10 µM unless noted) was -35.9% (inactive).

With `Cc1ccc(S(=O)(=O)N(C)c2ccc(C(=O)NCC3(N(C)C)CCCCC3)cc2)cc1`, the inhibition (at 10 µM unless noted) was 9.8% (inactive).

As for `COc1ccc(CNCCc2ccc3c(c2)OCO3)c(OC)c1OC`, the inhibition (at 10 µM unless noted) is 30.6% (inactive).

For `CC(C)c1ccc(OCC(=O)N2CCCN(C)CC2)cc1`, the inhibition (at 10 µM unless noted) is 3.6% (inactive).

For the compound `C=CCN1C(=O)NC(=O)/C(=C/c2ccc(OCC(=O)Nc3ccc(C)cc3)cc2)C1=O`, the inhibition (at 10 µM unless noted) was 25% (inactive).

For `CCN1CCN(c2nc3c(c(=O)[nH]2)CCC3)CC1`, the inhibition (at 10 µM unless noted) is 25.1% (inactive).

On to `CN(C)/C=C(\C=[N+](C)C)c1[nH]ncc1[N+](=O)[O-]`, for which, for the setting “at 10 µM unless noted”, the inhibition is 35.3% (active).

With `CCN(CC)C(=O)c1ccc(NC(=O)c2sccc2-c2ccccc2)cc1`, the inhibition (at 10 µM unless noted) is 1% (inactive).

`O=C(N/N=C/c1c(O)n(C2CC2)c(=S)[nH]c1=O)c1ccccc1Cl`: for the setting “at 10 µM unless noted”, the inhibition is 3.2% (inactive).

With `Clc1ccc2nc3c(c(-c4ccccc4)c2c1)CNCC3`, the inhibition is 45% (active) (at 10 µM) and 66.3% (triplicate retest, at 20 µM).

For `COc1ccc2[nH]c3c(c2c1)CCN[C@H]3C`, the inhibition (at 10 µM unless noted) was 14.7% (inactive).

Consider `COc1ccc(N=Cc2c(O)n(C)c(=O)[nH]c2=O)cc1`, for which the inhibition (at 10 µM unless noted) was 12.7% (inactive).

As for `CN(c1ccccc1)c1ccc([N+](=O)[O-])c2nonc12`, for the setting “at 10 µM unless noted”, the inhibition is -7.2% (inactive).

`Cc1nc2ccccc2c(=O)n1-c1ccc(Cl)cc1Cl`: the inhibition (at 10 µM unless noted) was 11.2% (inactive).

The term inhibition denotes the drop in the measured response relative to a control, in per cent.
